# Data published in PubChem BioAssay AID1628 (Sanford-Burnham Center for Chemical Genomics, 2009).
# The whole screen tested about 190,000 compounds, of which about 930 (0.49%) were called active. The list shows a part of the results. Potency and affinity values are given separately. Values without a mark were called inactive.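 The calls were made as follows: active = z-score of insulin promoter reporter brightness in nuclei below -3 at 5 µM, with at least 500 cells counted; inconclusive = wells with under 500 cells, flagged as toxic or sparse; inactive = the rest.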
# Assay: decrease of insulin promoter-GFP reporter – imaging, high-content screening, mouse beta cells (AID 1628)
# Conditions: MIN6 insulin promoter GFP reporter, at 5 µM, hits give low values
row,Structure (SMILES),z-score
1,COc1ccccc1CN1CCN(C(=O)COc2ccccc2)CC1,-4.58 (active)
2,O=C(O)c1cccc2nc3ccccc3nc12,-0.32
3,Nc1cc2nc3ccccc3nc2cc1N,3.68
4,Oc1c(Cl)cc(Cl)cc1CN1CCN(Cc2ccccc2)CC1,2.17
5,C=CCN1C(=O)/C(=C/c2ccc(N3CCOCC3)o2)C(=O)NC1=S,3.53
6,O=C1Nc2ccc(Br)cc2C(c2ccccc2Cl)=NC1O (stereo unspecified),-0.25
7,COc1ccc(Cl)cc1NC1=NCC(C)S1 (stereo unspecified),-4.13 (active)
8,O=[N+]([O-])c1ccc(NCc2ccccc2)c2nonc12,13.4
9,NC(=O)OCCSc1nnc(-c2cccc(C(N)=S)c2)o1,1.36
10,CC(C)N1CCN(Cc2cccc([N+](=O)[O-])c2)CC1,2.53
11,CCCCCn1c(=O)c(C(=O)Nc2cnccn2)c(O)c2ccccc21,-5.71 (active)
12,O=C(/C=C/c1ccccc1)NCCc1cnc[nH]1,-0.29
13,CC1CCCC(C2(O)C(=O)Nc3ccccc32)C1=O (stereo unspecified),5.61
14,CCCCCCn1c(=O)c(C(=O)Nc2ccncc2)c(O)c2ccccc21,-5.74 (active)
15,Cc1cc2c(C(F)(F)F)cc(=O)oc2c2c1NCCC2,5.21
16,COc1ccc(-c2cc(-c3ccccc3)[n+](C)c(-c3ccccc3)c2)cc1,-4.19 (active)
17,Cc1cc([N+](=O)[O-])c2ccccc2[n+]1[O-],-6.12 (active)
18,Cc1ccc(Cn2nnnc2CN2CCC(n3nnc4cc(C(F)(F)F)ccc43)CC2)cc1,-3.36 (active)
19,CC1=NCCc2c1[nH]c1ccccc21,-0.55
20,Cc1cc(C=C2C(=O)NC(=O)NC2=O)c(C)n1-c1ccncc1,2.32
21,CC(Cc1ccccc1)NC(=O)CN1CCCC1=O (stereo unspecified),-3.46 (active)
22,c1ccc2c(NC3=NCCS3)cccc2c1,-5.01 (active)
23,CN1/C(=C\C=C2C(=O)NC(=S)NC2=O)C(C)(C)c2ccccc21,14.4
24,CN1C(=O)C(=Cc2ccc(N3CCCCC3)o2)C(=O)N(C)C1=S,4.86
25,CC(=O)OC(C)(C)/C=C/C(=O)[C@](C)(O)[C@H]1[C@H](O)C[C@@]2(C)[C@@H]3CC=C4[C@H](C[C@H](O)C(=O)C4(C)C)[C@]3(C)C(=O)C[C@]12C,-4.32 (active)
26,O=c1[nH]c(=O)n(-c2ccc(F)cc2)c(O)c1C=Nc1ccccc1N1CCCC1,4.37

row,Structure (SMILES),z-score
1,CC(C)(C)c1nc(NCc2ccc3c(c2)OCO3)c2nnn(Cc3ccccc3Cl)c2n1,2.04
2,CN1CCN(c2nc(Cl)ncc2F)CC1,4.91
3,CN1CC=C2C(C#N)=C(N)C(C#N)(C#N)C(c3ccncc3)C2C1 (stereo unspecified),8.74
4,CCN(CC)c1ccc(/C=N/c2sc3c(c2C#N)C2CCN3CC2)c(O)c1,16.8
5,COc1ccc(OCC(=O)N2CCN(C3CCC(c4ccccc4)CC3)CC2)cc1 (stereo unspecified),-4.73 (active)
6,CN1C2CCC1CC(=NO)C2,0.21
7,CCCCn1c(O)c(C(=O)/C=C/c2c[nH]c3ccccc23)c(=O)[nH]c1=O,12.4
8,c1ccc2c(N3CCNCC3)nsc2c1,3.06
9,CCC(=NCCc1c[nH]c2ccccc12)c1c(O)n(C)c(=O)n(C)c1=O,-5.98 (active)
10,CCn1nc(/C=C/c2ccccc2)nc2c(=O)n(C)c(=O)nc1-2,-4.69 (active)
11,CN1CCN(c2ccc(/C=C3\C(=O)NC(=S)N(c4cccc(Br)c4)C3=O)o2)CC1,3.97
12,O=C1NC(=O)N(c2ccc3c(c2)OCO3)C(=O)/C1=C/c1cccs1,1.66
13,CC(C)[C@H]1C(=O)O[C@H](C(C)C)C(=O)N(C)[C@@H](C(C)C)C(=O)O[C@H](C(C)C)C(=O)N(C)[C@@H](C(C)C)C(=O)O[C@H](C(C)C)C(=O)N1C,-4.32 (active)
14,CNCCc1c[nH]c2ccccc12,-0.16
15,CCCCc1ccc2[nH]cc(CCN)c2c1,3.13
16,O=c1cc(C(F)(F)F)c2cc3c4c(c2o1)CCCN4CCC3,17.3
17,N#Cc1ccccc1Cn1cc(C(=O)c2ccco2)c2ccccc21,-6.56 (active)
18,O=C(/C=C/c1c[nH]c2ccccc12)c1c(O)n(CCc2ccccc2)c(=O)[nH]c1=O,16
19,CCCCCCn1c(O)c(C=NC2CCCCC2N)c(=O)[nH]c1=O (stereo unspecified),-0.8
20,CCCCCCn1c(O)c(C=Nc2ccccc2N2CCOCC2)c(=O)[nH]c1=S,3.25
21,CCC(=O)c1ccc(OC)c(OC)c1,-0.74
22,Cn1c(=O)c2c(ncn2CCCl)n(C)c1=O,0.35
23,CCCCCn1c(=O)c(C(=O)Nc2nc3ccccc3[nH]2)c(O)c2ccccc21,-3.26 (active)
24,CCc1ccccc1N1C(=O)/C(=C/c2ccc(N3CCN(C)CC3)o2)C(=O)NC1=S,3.37
25,COc1ccc(CC(=O)N2CCN(C)CC2)cc1,3.53
